Columns and labels:
[1] = target: T1, Discoidin domain-containing receptor 2 (Homo sapiens) (UniProt Q16832); conditions: at 0.1 µM
T1 sequence (whole entry): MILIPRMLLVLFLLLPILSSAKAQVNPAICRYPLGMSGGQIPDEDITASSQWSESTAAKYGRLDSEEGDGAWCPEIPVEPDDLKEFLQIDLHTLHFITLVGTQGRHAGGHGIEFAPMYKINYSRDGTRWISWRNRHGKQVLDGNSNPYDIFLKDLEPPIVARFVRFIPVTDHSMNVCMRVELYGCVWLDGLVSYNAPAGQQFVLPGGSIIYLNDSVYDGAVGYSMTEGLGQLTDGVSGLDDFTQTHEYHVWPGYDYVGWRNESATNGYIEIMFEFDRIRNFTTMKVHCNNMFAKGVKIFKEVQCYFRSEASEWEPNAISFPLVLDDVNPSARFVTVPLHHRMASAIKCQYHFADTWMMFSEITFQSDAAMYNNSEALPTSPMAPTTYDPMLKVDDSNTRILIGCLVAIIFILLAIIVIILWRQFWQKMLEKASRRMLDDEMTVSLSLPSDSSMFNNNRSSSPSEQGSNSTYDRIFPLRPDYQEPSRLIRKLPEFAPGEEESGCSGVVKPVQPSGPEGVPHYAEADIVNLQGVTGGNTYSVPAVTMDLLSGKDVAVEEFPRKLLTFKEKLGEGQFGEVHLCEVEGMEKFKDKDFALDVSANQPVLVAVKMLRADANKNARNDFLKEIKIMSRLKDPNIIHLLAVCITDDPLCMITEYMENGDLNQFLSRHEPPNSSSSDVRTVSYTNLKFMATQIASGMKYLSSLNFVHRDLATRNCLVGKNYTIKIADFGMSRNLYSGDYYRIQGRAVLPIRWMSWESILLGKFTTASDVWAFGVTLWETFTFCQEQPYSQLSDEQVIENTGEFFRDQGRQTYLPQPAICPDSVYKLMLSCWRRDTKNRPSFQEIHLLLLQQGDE

[2] = target: T1, Discoidin domain-containing receptor 2 (Homo sapiens); conditions: at 1 µM
[3] = target: Epidermal growth factor receptor (Homo sapiens) (UniProt P00533); conditions: at 0.1 µM
[4] = target: Epidermal growth factor receptor (Homo sapiens) (UniProt P00533); conditions: at 1 µM
[5] = system: Epidermal growth factor receptor (Homo sapiens), P00533 [L858R]; conditions: at 0.1 µM
[6] = system: Epidermal growth factor receptor (Homo sapiens), P00533 [L858R]; conditions: at 1 µM
[7] = system: Epidermal growth factor receptor (Homo sapiens), P00533 [L861Q]; conditions: at 0.1 µM
[8] = system: Epidermal growth factor receptor (Homo sapiens), P00533 [L861Q]; conditions: at 1 µM
[9] = system: Epidermal growth factor receptor (Homo sapiens), P00533 [T790M]; conditions: at 0.1 µM
[10] = target: Tyrosine-protein kinase CSK (Homo sapiens) (UniProt P41240); conditions: at 1 µM;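 also: each value is an averaged inhibition reading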
Tyrosine-protein kinase CSK (Homo sapiens), sequence (P41240 2-450 limits assumed): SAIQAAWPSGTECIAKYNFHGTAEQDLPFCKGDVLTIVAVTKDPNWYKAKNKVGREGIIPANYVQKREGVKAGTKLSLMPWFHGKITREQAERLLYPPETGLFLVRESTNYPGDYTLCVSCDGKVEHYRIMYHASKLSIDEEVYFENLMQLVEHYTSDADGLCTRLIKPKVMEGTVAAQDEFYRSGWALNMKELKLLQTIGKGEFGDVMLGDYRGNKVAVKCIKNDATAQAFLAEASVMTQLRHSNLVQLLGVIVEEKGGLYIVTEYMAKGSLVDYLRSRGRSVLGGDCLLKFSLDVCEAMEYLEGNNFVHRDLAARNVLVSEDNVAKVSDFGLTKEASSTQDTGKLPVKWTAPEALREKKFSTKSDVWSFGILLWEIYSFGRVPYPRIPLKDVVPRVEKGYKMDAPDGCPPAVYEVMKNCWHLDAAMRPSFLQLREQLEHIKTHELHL

Epidermal growth factor receptor (Homo sapiens), P00533 [L861Q], sequence (P00533 whole entry L861Q): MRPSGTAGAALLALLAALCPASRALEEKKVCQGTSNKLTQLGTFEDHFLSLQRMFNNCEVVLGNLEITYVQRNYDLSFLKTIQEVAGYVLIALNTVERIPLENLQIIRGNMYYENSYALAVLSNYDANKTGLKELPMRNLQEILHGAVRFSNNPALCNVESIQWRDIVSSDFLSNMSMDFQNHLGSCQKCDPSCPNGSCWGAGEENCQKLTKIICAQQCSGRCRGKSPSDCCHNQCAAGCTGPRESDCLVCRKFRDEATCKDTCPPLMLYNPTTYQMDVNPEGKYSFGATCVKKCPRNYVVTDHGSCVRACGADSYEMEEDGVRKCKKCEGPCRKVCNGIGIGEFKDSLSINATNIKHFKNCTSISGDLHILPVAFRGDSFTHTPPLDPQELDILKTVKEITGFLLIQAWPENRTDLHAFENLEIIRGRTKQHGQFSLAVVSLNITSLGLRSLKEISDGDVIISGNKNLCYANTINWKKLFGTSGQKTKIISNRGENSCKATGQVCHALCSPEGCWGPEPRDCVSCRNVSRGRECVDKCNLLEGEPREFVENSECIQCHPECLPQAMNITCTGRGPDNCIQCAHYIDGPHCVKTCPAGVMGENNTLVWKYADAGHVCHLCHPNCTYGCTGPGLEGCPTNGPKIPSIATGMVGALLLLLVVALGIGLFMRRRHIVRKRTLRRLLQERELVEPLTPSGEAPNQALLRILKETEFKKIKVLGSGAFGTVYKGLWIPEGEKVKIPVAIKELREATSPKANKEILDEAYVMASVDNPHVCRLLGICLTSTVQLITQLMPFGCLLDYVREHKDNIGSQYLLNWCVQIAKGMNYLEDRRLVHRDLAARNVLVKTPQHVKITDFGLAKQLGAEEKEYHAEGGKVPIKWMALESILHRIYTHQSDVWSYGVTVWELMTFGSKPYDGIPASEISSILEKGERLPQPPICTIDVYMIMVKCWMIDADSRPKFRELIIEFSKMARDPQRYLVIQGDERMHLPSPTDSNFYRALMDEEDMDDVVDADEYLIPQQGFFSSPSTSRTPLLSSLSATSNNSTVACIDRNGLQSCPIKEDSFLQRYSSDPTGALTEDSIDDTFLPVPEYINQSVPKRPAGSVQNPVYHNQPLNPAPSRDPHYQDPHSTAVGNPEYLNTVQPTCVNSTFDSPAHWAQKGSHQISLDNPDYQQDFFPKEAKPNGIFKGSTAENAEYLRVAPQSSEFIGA
Epidermal growth factor receptor (Homo sapiens), sequence (P00533 whole entry): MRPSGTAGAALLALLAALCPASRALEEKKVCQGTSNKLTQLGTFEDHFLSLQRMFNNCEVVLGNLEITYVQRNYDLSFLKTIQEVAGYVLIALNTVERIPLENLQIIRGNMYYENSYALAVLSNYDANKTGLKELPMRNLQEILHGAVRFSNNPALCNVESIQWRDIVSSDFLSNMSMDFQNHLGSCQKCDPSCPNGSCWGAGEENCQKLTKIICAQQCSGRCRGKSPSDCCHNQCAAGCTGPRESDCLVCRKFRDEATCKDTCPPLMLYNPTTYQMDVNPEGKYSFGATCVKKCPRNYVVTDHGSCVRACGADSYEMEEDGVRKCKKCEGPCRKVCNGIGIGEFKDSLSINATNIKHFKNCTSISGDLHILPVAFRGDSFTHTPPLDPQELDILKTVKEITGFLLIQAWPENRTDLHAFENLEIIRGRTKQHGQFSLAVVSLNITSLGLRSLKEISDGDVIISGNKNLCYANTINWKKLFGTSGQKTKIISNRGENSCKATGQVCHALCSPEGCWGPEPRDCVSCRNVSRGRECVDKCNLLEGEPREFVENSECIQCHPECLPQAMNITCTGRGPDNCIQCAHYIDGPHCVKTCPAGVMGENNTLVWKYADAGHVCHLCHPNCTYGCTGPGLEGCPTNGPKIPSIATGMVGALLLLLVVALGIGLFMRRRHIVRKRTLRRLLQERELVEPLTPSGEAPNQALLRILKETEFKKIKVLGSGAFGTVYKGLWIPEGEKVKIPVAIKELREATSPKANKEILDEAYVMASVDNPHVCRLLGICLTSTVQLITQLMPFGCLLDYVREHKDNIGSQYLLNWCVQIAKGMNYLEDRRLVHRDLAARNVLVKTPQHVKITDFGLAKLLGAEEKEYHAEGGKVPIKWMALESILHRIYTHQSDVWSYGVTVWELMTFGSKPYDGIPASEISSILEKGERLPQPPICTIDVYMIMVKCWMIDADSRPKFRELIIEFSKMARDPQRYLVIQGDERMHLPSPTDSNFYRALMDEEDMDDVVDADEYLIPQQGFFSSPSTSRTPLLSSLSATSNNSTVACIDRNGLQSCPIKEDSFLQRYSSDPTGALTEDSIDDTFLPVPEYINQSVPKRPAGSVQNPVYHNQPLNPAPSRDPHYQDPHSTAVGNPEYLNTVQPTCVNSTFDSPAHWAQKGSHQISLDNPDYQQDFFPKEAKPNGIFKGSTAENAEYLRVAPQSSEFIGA
Epidermal growth factor receptor (Homo sapiens), P00533 [T790M], sequence (P00533 whole entry T790M): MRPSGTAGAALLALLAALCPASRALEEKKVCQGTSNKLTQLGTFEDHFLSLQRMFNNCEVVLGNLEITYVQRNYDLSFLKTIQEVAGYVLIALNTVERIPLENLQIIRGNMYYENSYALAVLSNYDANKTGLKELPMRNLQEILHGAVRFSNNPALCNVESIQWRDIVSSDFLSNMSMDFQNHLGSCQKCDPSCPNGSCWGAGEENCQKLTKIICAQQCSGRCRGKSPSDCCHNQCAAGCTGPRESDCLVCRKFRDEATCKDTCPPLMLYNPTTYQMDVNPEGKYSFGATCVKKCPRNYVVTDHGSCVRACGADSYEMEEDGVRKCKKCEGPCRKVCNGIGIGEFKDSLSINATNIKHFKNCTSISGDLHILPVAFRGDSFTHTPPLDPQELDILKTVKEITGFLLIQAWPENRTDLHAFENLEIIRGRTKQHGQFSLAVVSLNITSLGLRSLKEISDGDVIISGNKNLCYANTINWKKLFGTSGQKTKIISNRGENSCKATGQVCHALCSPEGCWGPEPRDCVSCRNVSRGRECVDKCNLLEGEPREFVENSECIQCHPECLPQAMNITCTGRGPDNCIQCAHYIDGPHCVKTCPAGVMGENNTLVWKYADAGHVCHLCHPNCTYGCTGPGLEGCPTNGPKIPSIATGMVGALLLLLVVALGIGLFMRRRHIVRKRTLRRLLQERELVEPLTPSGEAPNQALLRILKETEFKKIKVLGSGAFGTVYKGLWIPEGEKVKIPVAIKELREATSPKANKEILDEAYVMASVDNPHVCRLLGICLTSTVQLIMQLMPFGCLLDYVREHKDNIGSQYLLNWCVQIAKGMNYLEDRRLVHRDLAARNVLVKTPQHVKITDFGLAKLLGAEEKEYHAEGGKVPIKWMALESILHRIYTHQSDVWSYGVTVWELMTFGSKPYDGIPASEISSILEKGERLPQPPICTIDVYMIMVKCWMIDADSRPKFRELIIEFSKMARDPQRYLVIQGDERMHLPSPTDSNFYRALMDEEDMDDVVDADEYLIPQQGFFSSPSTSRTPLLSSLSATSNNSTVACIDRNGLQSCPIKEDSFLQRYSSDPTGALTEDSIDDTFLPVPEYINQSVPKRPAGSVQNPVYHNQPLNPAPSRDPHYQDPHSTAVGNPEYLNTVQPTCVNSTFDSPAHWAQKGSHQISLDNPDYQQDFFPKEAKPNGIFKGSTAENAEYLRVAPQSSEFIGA

Compound | inhibition [1] | inhibition [2] | inhibition [3] | inhibition [4] | inhibition [5] | inhibition [6] | inhibition [7] | inhibition [8] | inhibition [9] | inhibition [10]
Cc1ccc(C(=O)NC(C)C)cc1-c1ccc(C(=O)NCC2CC2)cc1 | -0.36% | 0.09% | 0.3% | 1.34% | -1.62% | -1.21% | -0.86% | -2.64% | -0.77% | –
C[C@@H](Oc1cc(-n2cnc3ccc(OC4CCN(C)CC4)cc32)sc1C(N)=O)c1ccccc1Cl | 1.72% | 4.56% | 0.49% | 3.58% | 1.45% | 3.56% | 2.71% | 4.46% | 0.91% | 5.07%
NC(=O)c1ccc(Oc2nccc(-c3c(-c4ccc(F)cc4)ncn3C3CCNCC3)n2)cc1 | 0.13% | 0.3% | 0.48% | 1.21% | 3.13% | 2.9% | 2.71% | 5.43% | 2.31% | 4.26%
C[C@@H](Oc1cc(-n2cnc3ccc(OCC4CCN(C)CC4)cc32)sc1C(N)=O)c1ccccc1Cl | 2.64% | 8.53% | 3.04% | 3.73% | 4.5% | 19.8% | 1.43% | 5.89% | 1.15% | 3.59%
Fc1ccc(-c2ncn(C3CCNCC3)c2-c2ccnc(Oc3ccc(Oc4ccccc4)cc3)n2)cc1 | 2.83% | 14.8% | 2.08% | 4.02% | -0.18% | 11.3% | 2.06% | 6.3% | 1.46% | 3.28%
NC(=O)c1cc(-c2ccc(F)cc2)cc(-c2ccncc2)c1N | 1.42% | 2.13% | -0.24% | 5.03% | 5.96% | 7.27% | 4.19% | 7.37% | 1.23% | 5.4%
Fc1ccc(-c2ncn(CCCN3CCOCC3)c2-c2ccncc2)cc1 | 0.11% | -0.13% | 0.44% | 1.09% | -0.51% | -2.87% | -1.64% | -2.82% | -1.82% | -6.18%
COc1cc(Nc2ncc3c(C)nc(-c4cccc(Oc5ccccc5)c4)n3n2)cc(OC)c1OC | 1.95% | 0.6% | -0.83% | 3.44% | 2.38% | 1.65% | 0.98% | -0.89% | 1.28% | 0.83%
CCc1nccc2c1nc(-c1nonc1N)n2CC | 1.17% | 2.38% | 6.7% | 7.54% | 0.22% | -2.09% | -1.13% | -0.05% | -1.16% | -3.01%
C/C(Nc1ccc(S(N)(=O)=O)cc1)=C1/C(=O)Nc2ccccc21 | -0.09% | 0.07% | -1.34% | 2.48% | -0.73% | 0.1% | 0.08% | 0.01% | -0.56% | -4%
Fc1ccc(-c2c(-c3ccncc3)nc3n2CCS3)cc1 | 0.56% | -0.39% | -4.84% | -0.06% | 3.61% | 22.2% | 1.81% | 1.46% | 1.14% | 5.05%
Clc1ccc(CNc2nccc(-c3cnn4ncccc34)n2)cc1 | 1.86% | 4.61% | 0.75% | 3.24% | 3.13% | 5.2% | -1.04% | 0.71% | 0.11% | 2.58%
CCN(CC)Cc1ccc(Nc2nccc(-c3cnn4ncccc34)n2)cc1 | 1.64% | 4.24% | -1.99% | -1.76% | -0.85% | -1.39% | 1.51% | 1.54% | 0.54% | 8.18%
CN(C)c1ccc2c(c1)/C(=C/Nc1ccc(S(N)(=O)=O)cc1)C(=O)N2 | 1.03% | 2.54% | 9.33% | 11.9% | 1.25% | 5.83% | 1.24% | 2.51% | 0.31% | 0.76%
COc1cc(Nc2ncc(-c3ccccc3)o2)cc(OC)c1OC | 0.74% | 8.58% | 6.02% | 13.8% | -1.09% | -0.27% | 0.27% | 0.17% | 0.05% | -0.86%
CS(=O)(=O)CCNCc1ccc(-c2ccc3ncnc(Nc4ccc(OCc5ccccc5)c(Br)c4)c3c2)o1 | 1.43% | 1.04% | 69.5% | 81.6% | 49.3% | 91.2% | 48.1% | 83.7% | 4.96% | 4.59%
CNC(=O)c1cncc(/C=C/c2c(C)cccc2C)c1 | 7.93% | 36.8% | -2.83% | 5.96% | 7.48% | 41.4% | 1.86% | 8.46% | -0.41% | 24.6%

Compound | inhibition [1] | inhibition [2] | inhibition [3] | inhibition [4] | inhibition [5] | inhibition [6] | inhibition [7] | inhibition [8] | inhibition [9] | inhibition [10]
COc1cccc(-n2cnc3c(N/N=C/c4ccncc4)ncnc32)c1 | -0.19% | 1.99% | 2.02% | 8.31% | 5.72% | 30.8% | 1.61% | 10.6% | -0.92% | 7.17%
c1ccc(-c2n[nH]cc2-c2ccnc(-c3ccc(OCCN4CCOCC4)cc3)c2)nc1 | 7.59% | 7.75% | 3.33% | 6.67% | -2.03% | -1.71% | -0.15% | -2.39% | -0.02% | -4.36%
CCS(=O)(=O)c1ccc(OC)c(Nc2ncc(-c3cccc(-c4ccccc4F)c3)o2)c1 | 4.99% | 30.8% | 4.07% | 23.3% | 14.1% | 62.1% | 4.78% | 24.4% | -1.94% | 4.82%
COc1cc(Nc2ncc3c(C)nc(-c4cccc(C(F)(F)F)c4)n3n2)cc(OC)c1OC | 0.31% | 0.73% | -0.06% | 0.98% | 4.13% | 4.89% | 2.74% | 8.43% | 1.49% | 12.9%
O=C(Nc1n[nH]c2nc(-c3ccco3)ccc12)C1CC1 | 5.94% | 7.53% | 2.44% | 4.53% | -0.69% | 4.35% | 1.04% | 1.77% | 0.31% | 4.82%
NCc1ccc(-n2c(-c3nonc3N)nc3cnccc32)cc1 | 2.78% | 3.01% | 1.73% | 1.72% | 3.13% | 1.55% | 2.5% | 2.02% | 3.36% | 1.46%
N#Cc1ccc(Oc2nccc(-c3c(-c4ccc(F)cc4)ncn3C3CCNCC3)n2)cc1 | 6.23% | 6.42% | -1.1% | 2.76% | -0.31% | 7.36% | 3.45% | 3.57% | 1.89% | 0.87%
CS(=O)(=O)CCNCc1cc(-c2cc3c(Nc4ccc(OCc5cccc(F)c5)c(Cl)c4)ncnc3s2)cs1 | 4.67% | 6.01% | 61.5% | 83.7% | 18.1% | 61.2% | 31.4% | 57.8% | 0.98% | 4.58%
COc1ccc(-c2ccc3c(NC(=O)C4CC4)n[nH]c3n2)cc1 | 0.86% | 0.84% | 0.14% | 0.71% | -1.64% | 3.91% | -0.19% | 2.45% | -0.2% | 4.87%
O=C(NCC1CC1)c1ccc(-c2cccc(C(=O)NC3CC3)c2)cc1 | 4.92% | 7.61% | 1.39% | 0.85% | 2.42% | -2.6% | -0.16% | -2.26% | 0.88% | -3.57%
NS(=O)(=O)c1ccc(Nc2cc(-c3ccc(O)c(F)c3)n[nH]2)cc1 | -0.38% | 18.8% | 0.49% | 3.68% | -2.81% | -2% | -1.84% | 0.29% | -1.07% | -6.35%
O=C(Nc1n[nH]c2nc(-c3ccc(O)cc3)c(Br)cc12)C1CC1 | 2.17% | 4.12% | 5.76% | 6.97% | 5.48% | 9.71% | 6.22% | 7.61% | 4.95% | 10.9%
COc1cc2ncn(-c3cc(OCCc4ccccc4)c(C(N)=O)s3)c2cc1OC | 0.75% | 2.48% | 7.08% | 7.65% | 2.45% | 9.43% | 0.8% | 0.3% | 0.19% | 2.94%
CCC(=O)Nc1ccc(C)c(-c2ccc(C(=O)NCC3CC3)cc2)c1 | 1.85% | 2.57% | 6.56% | 6.12% | 2.49% | 5.47% | 3.28% | 4.44% | 0.82% | 4.34%
COc1ccc2cc(-c3c(-c4ccncc4)nc(-c4ccc(S(C)(=O)=O)cc4C)n3C)ccc2c1 | -1.21% | -5.12% | 0.26% | 6.12% | 1.94% | 10.5% | 2.4% | 10.6% | 1.37% | 7.9%
CCS(=O)(=O)c1ccc(OC)c(Nc2ncc(-c3ccccc3Cl)o2)c1 | 3.73% | 8.46% | -0.49% | 0.66% | -1.25% | 7.46% | 2.33% | 1.22% | 1.78% | 1.96%
Fc1ccc(-c2nc3n(c2-c2ccncc2)CCS3)cc1 | 2.36% | 4.83% | 0.92% | 3.39% | 5.61% | 14.5% | 2.5% | 1.57% | 1.65% | 4.61%

Reference: ChEMBL document CHEMBL1961873, “Compounds: GSK PKIS; Assays: Nanosyn kinase panel” (2012)
